# Measurements as given in PubChem BioAssay AID2283105 (EPA ToxCast).
# Calls of active or inactive are those of the source. How the source made its calls: active means hit-call score of the fitted dose curve at least 0.9, where 1 is the maximum; inactive means score below 0.9.
# Molecular target: human CYP2E1, CYP2E1 (gene 1571) (UniProt P05181)
# Assay: NVS_ADME_hCYP2E1: NovaScreen (NVS) CYP450-related Enzyme Activity (ADME) Assay for human CYP2E1
# Protocol: NVS_ADME_hCYP2E1 is a biochemical, single-readout assay that uses extracted gene-proteins in a cell-free assay. Measurements were taken 0.5 hour after chemical dosing in a 96-well plate.NVS_ADME_hCYP2E1 is one of one assay component(s) measured or calculated from the NVS_ADME_hCYP2E1 assay. It is designed to make measurements of enzyme activity, a form of enzyme reporter, as detected with fluorescence intensity signals by Fluorescence technology.Data from the assay component NVS_ADME_hCYP2E1 was analyzed into 1 assay endpoint. This assay endpoint, NVS_ADME_hCYP2E1, was analyzed in the positive analysis fitting direction relative to Acetonitrile as the negative control and baseline of activity. Using a type of enzyme reporter, loss-of-signal activity can be used to understand changes in the enzymatic activity as they relate to the gene CYP2E1. Furthermore, this assay endpoint can be referred to as a primary readout, because this assay has produced multiple assay endpoints where this one serves a enzymatic activity function. To generalize the intended target to other relatable targets, this assay endpoint is annotated to the cyp intended target family, where the subfamily is xenobiotic metabolism. […]
# Chain of human CYP2E1, CYP2E1 (gene 1571) (P05181 whole entry, looked up): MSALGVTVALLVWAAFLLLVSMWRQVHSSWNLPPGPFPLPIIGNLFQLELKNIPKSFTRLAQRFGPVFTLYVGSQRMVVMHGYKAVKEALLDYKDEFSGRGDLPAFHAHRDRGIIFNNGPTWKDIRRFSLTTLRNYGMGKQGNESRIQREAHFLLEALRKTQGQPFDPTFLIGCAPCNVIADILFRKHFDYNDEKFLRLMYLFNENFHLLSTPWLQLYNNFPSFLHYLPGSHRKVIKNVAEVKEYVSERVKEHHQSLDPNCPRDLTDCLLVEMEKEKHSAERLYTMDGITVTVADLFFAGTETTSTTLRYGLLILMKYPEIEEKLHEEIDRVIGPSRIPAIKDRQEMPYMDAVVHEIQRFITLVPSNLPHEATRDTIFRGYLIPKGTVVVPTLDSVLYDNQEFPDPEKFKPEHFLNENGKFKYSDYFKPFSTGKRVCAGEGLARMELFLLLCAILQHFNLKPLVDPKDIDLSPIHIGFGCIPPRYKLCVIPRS
smiles,measurement,value
N#CSCSc1nc2ccccc2s1,AC50,5.32 µM (active)
